Measurements taken from PubChem BioAssay AID720708 (National Center for Advancing Translational Sciences (NCATS), 2013).
In all, about 360,000 compounds went through this assay and about 660 (0.18%) were called active. Another 2% or so got no clear call; they are omitted. The call rests on the fitted dose curve; in most records, active means well fitted inhibition curve with a large enough effect; inconclusive means small, poorly fitted or top-dose-only effect; inactive means no such curve, though single readings can be large or run the other way. The full list was thinned out, with actives kept by preference.

target: Rap guanine nucleotide exchange factor 4 (Homo sapiens) (UniProt Q8WZA2); assay: qHTS for Antagonist of cAMP-regulated guanine nucleotide exchange factor 2 (EPAC2): primary screen; settings: EPAC2 GEF exchange of Rap1B-BODIPY-GDP, fluorescence; series mostly up to 114 µM; further: nearly all actives have a fitted effect of over 45% in size
Sequence (Q8WZA2 whole entry, looked up): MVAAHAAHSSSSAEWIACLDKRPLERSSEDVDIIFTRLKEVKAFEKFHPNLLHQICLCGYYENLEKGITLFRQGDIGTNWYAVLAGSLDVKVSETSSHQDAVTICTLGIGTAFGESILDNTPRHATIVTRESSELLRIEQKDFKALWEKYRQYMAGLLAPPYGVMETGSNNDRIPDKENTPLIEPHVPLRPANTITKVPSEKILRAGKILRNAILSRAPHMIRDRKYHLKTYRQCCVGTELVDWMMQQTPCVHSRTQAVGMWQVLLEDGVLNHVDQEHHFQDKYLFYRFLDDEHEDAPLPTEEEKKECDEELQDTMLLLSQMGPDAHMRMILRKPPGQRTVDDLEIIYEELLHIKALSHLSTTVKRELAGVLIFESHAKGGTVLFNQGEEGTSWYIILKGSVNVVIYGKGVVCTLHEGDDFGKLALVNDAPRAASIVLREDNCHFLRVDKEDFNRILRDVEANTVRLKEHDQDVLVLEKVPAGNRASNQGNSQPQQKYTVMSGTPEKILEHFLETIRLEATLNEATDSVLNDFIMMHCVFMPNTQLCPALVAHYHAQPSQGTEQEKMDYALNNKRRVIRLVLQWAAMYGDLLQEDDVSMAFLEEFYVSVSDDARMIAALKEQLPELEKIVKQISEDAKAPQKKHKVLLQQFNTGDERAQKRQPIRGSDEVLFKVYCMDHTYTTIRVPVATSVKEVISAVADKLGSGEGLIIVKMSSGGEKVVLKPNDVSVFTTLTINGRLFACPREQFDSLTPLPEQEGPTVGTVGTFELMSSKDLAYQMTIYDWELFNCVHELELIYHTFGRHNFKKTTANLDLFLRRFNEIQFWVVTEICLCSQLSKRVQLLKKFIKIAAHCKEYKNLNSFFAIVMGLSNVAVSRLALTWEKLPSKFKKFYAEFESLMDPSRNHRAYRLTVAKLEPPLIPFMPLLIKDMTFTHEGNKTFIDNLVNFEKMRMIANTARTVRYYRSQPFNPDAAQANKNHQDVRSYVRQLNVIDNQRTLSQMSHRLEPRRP

Potency, inactive:
COc1ccc(C(C)NC(=O)C23CC4CC(CC(C4)C2)C3)cc1 (stereo not given)
CCCCOCCCNC(=O)C[C@@H]1C[C@@]2(C(=O)OCC)CCCC=C2N(CCC2=CCCCC2)C1=O
CC1(C(=O)NS(=O)(=O)c2cccc(OC(F)F)c2)CCN1C(=O)COc1ccc(Cl)cc1 (stereo not given)
O=C(COc1nc2ccccc2nc1N1CCOCC1)NCC(F)(F)F
COc1ccccc1C(CNC(=O)c1ccc(C)c(S(=O)(=O)N2CCCCC2)c1)N(C)C (stereo not given)
COC(=O)c1ccccc1OCC(=O)N1CCN(c2ccc(Cl)cc2)CC1
Cc1cc(C(=O)CC#N)c(C)n1-c1c(C)n(C)n(-c2ccccc2)c1=O
CCO/C([O-])=N/c1c[n+](N2CCOCC2)no1
O=C(Cn1cc(C(=O)C2CC2)c2ccccc21)Nc1ccccc1Cl
N#C[C@]1(S(=O)(=O)c2ccccc2)C[C@@H]2ON=C(c3cccc(Br)c3)[C@@H]2C1
O=C(c1cccc(S(=O)(=O)N2CCCC2)c1)N(Cc1ccco1)C1CCS(=O)(=O)C1 (stereo not given)
CN(C(=O)CSc1nnc(N)s1)c1c(N)n(Cc2ccccc2)c(=O)[nH]c1=O
COc1ccc(CN2C(=O)C(CC(=O)NCCCCc3ccccc3)CC(C(=O)N3CCOCC3)=C2C)cc1 (stereo not given)
COc1ccc(C(O)C(O)(C(=O)OC(C)C)c2ccc(C)cc2)cc1 (stereo not given)
Cc1ncc(CO)c(/C=N/NC(=O)c2cccc(S(=O)(=O)N3CCCC3)c2)c1O
O=c1[nH]cnc(O)c1C(c1ccc(F)cc1)c1c(O)nc[nH]c1=O
Nc1nc(SCC(=O)NN(c2ccccc2)c2ccccc2)n[nH]1
CCOC(=O)[C@]12CCCC=C1N(Cc1ccc(Cl)cc1Cl)C(=O)[C@H](CC(=O)N1CCCCC1)C2
COc1cc(OC)cc(C(=O)Nc2nnc(SCC(=O)NCC3CCCO3)s2)c1 (stereo not given)
COc1ccc(N(CC(=O)NC2CCCCC2)S(=O)(=O)c2c(C)[nH]c(=O)[nH]c2=O)cc1
c1ccc(-c2ccnc3nc(-n4cccc4)nn23)cc1
COc1ccc(-c2c(C(C)=O)c(C)nc3sc4c(=O)n(-c5ccc(C)cc5)nnc4c23)cc1
COC(=O)[C@@]12C[C@@H](CC(=O)N3CCCCC3)C(=O)N(Cc3ccc4c(c3)OCO4)C1=CCC(C)(C)C2
CCC(=O)N1CCc2cc(S(=O)(=O)NC(C(=O)N3CCc4ccccc4C3)C(C)C)ccc21 (stereo not given)
Cn1nnnc1SCC(=O)NNC(=O)c1ccc(Br)cc1
C/C(=N\NC(=O)c1cccnc1)c1ccc(-n2ccnc2)cc1
S=C(Nc1ccc2c(c1)OCO2)N1CCCC1
CC(=O)Nc1ccc(SC[C@H](Cc2ccccc2)N2CC[C@@H](C)CCC2=O)cc1
CCCCn1nc(C(=O)OCC(=O)Nc2sccc2C(N)=O)c2ccccc2c1=O
COC(=O)[C@]12CCCCC=C1N(Cc1ccccc1)C(=O)[C@H](CC(=O)NCc1ccc(C)o1)C2
CCc1ccc(Oc2nc([N+](=O)[O-])nn2C)cc1
O=C1Nc2ccccc2-n2nnnc2C1N1CCN(c2cccc(C(F)(F)F)n2)CC1 (stereo not given)
C[N+](C)(C)CCNC(=O)c1cc[n+](Cc2ccccc2)c(/C=N/O)c1
COc1ccc(NC(=O)C2(C)Cc3c(-c4ccc(C(N)=O)cc4)ccnc3O2)cc1 (stereo not given)
CO[C@@H]1CN(C)C(=O)c2cc(NC(=O)C3CC3)ccc2OC[C@H](C)N(C(=O)CN2CCOCC2)C[C@@H]1C
